Results on 57 compounds are retold here after PubChem BioAssay AID2314 (National Center for Advancing Translational Sciences (NCATS), 2010).

Several values for one entry are separate records, joined by “and”; a condition that tells them apart may be missing. Equal values may be shown once. Screen size: about 300,000 compounds; about 37,000 (12%) were called active. No stated cut-off is given here; in the data, active means max response mostly above about 13% (no sharp cut-off); inactive means mostly below about 14%. Only a selection was taken, and actives are over-represented in it overall. Some compounds were tested as several samples or in several runs, with calls that do not always agree.

This test in a line: Cycloheximide Counterscreen for Small Molecule Inhibitors of Shiga Toxin. Further: read at 38.3 µM for the half of the compounds with a filed dose; 0% is about no effect. To be noted: cell reporter, cycloheximide protein synthesis inhibition counterscreen; stronger effect = higher value.
Consider `Cc1cc(C)c2c(=O)[nH]c(SCC(=O)Nc3ccc(Br)cc3)nc2n1`, for which the max response was -1.25% (inactive).
Consider `CCOc1ccc(OCC(=O)Nc2c3c(nn2C(C)(C)C)CS(=O)(=O)C3)cc1`, for which the max response is 0.307% (inactive).
As for `COc1cccc(CNS(=O)(=O)c2csc(C(N)=O)c2)c1`, the figure is -4.05% (inactive); as for `CCCCCC(=O)Nc1ccc(-c2cn3cccnc3n2)cc1`, 25.3% (active); as for `CCCNC(=O)c1ccc(Cl)c(Cl)c1`, -2.92% (inactive).
For `CCC(=O)Nc1sc(C(=O)Nc2ccccc2)c(C)c1C(=O)OC` the value was 6.77% (inactive); for `COCCNC(=O)c1ccc2nc(Cc3ccc(OC)c(OC)c3)oc2c1`, 32% (active).
As for `COc1cccc(CNC(=O)Cn2c(=O)oc3cc(S(=O)(=O)N4CCCCC4)ccc32)c1`, the figure is 9.69% (inactive).
For the compound `CCN1CCCC1CNC(=O)c1cc2cc(OC)c(OC)cc2[nH]1` (configuration not stated), the max response is -3.29% (inactive).
For `Cc1ncn2cc(-c3ccc(Cl)cc3Cl)[nH]c(=O)c12` the value was 8.02% (inactive); for `O=C(O)c1ccc(N/N=C/c2cn(-c3ccccc3)nc2-c2cccs2)cc1`, 14.7% (inactive); for `COCCNC(=O)c1ccc(S(=O)(=O)c2ccc(Cl)cc2)c(NC(C)=O)c1`, -7.19% (inactive).
For `CCC1CCCCN1CCCNC(=O)c1cc2c(Cl)nc3ccccc3c2s1` (configuration not stated) the value was -11.5% (inactive); for `Cn1c(NC(=O)c2ccccc2)nc2ccccc21`, 25.8% (active); for `COCc1cc(C)n(CC(=O)NCC2CCCO2)c(=O)c1C#N` (configuration not stated), -6.37% (inactive).
As for `CC(=O)Oc1c(C(=O)c2nnc(C)o2)c(=O)n(Cc2ccccc2)c2ccccc12`, the figure is -0.619% (inactive); as for `O=C(Nc1cc2ccccc2oc1=O)C1CCCCC1`, 34.2% (active).
For `CS(=O)(=O)N(C(=O)NC(=O)NC1CCS(=O)(=O)C1)C1CCCCC1` (configuration not stated), the max response is -1.14% (inactive).
Turning to `CCOc1ccc(NC(=O)c2ccc(NC(=O)C3CCCO3)cc2)cc1` (configuration not stated), the max response is 14.7% (inactive).
Turning to `Cc1ccc(S(=O)(=O)N(C)CC(=O)OCC(=O)Nc2ccccc2)cc1`, the max response is 3.68% (inactive).
For `N#CCC(=O)N/N=C/c1cn(Cc2ccc3ccccc3c2)c2ccccc12` the value was 1.05% (inactive).
As for `CCOC(=O)C1CCN(C(=O)COc2cccc3ccccc23)CC1`, the figure is 21.6% (active); as for `COc1cc(C(=O)NCc2nnc(SCC(=O)c3ccc(Cl)cc3)o2)cc(OC)c1OC`, 2.18% (inactive).
For `CC1CCN(C(=S)c2ccc(-c3ccc(Cl)cc3Cl)o2)CC1` the value was 8.41% (inactive); for `CCOC(=O)[C@@H]1[C@H]2COc3ccc(Br)cc3[C@H]2N2C(=O)N(c3ccc(Cl)cc3)C(=O)[C@@]12C`, -3.81% (inactive); for `COc1ccc(C(=O)/C=C/c2ccc(-c3ccccc3)cc2)cc1CSCC(=O)O`, 16.5% (inactive).
As for `CC(C)CCNC(=O)Cn1c(=O)oc2cc(S(=O)(=O)N3CC(C)CC(C)C3)ccc21` (configuration not stated), the max response was -7.3% (inactive).
As for `CC1(C)CC(=O)C/C(=N\NC(=O)c2cccs2)C1`, the figure is 1.56% (inactive); as for `Cc1cc(C(=O)NC2CCN(Cc3ccccc3)CC2)n[nH]1`, -5.5% (inactive); as for `C=CCn1c(-c2sc(-c3ccccc3)nc2C)n[nH]c1=S`, 1.59% (inactive).
For `CC(C)Cn1cnc2c1c(=O)n(CC(=O)NN)c(=O)n2Cc1ccccc1` the value was 0.845% (inactive); for `O=C(NC1CCN(Cc2ccccc2)CC1)c1ccccc1F`, -5.27% (inactive).
As for `COc1ccc(COC(=O)c2n[nH]c3ccccc23)cc1F`, the figure is 67% (active); as for `O=C(Cn1c(=O)sc2ccccc21)Nc1nc2c(s1)CCCC2`, 3.35% (inactive); as for `CCCCOC(=O)Nc1nnc(CC(=O)NCc2ccccc2)s1`, -2.89% (inactive).
Turning to `COc1ccc(C(=O)N[C@H](C(=O)NCc2ccccc2)C(C)C)cc1`, the max response is 1.24% (inactive).
As for `C=C(C)CNC(=S)Nc1ccc(S(=O)(=O)Nc2cnc3ccccc3n2)cc1`, the figure is -1.53% (inactive); as for `COc1cc(CNc2ncn[nH]2)ccc1OCc1ccccc1C`, 36.9% (active); as for `CCOC(=O)c1ccccc1NC(=O)COC(=O)CCC(=O)N1CCOCC1`, -1.15% (inactive).
As for `CC(NCCc1ccc(S(N)(=O)=O)cc1)C(=O)NCc1ccccc1` (configuration not stated), the figure is 2.64% (inactive); as for `COc1ccc(C2/C=C\CN(S(=O)(=O)c3cccs3)CC(=O)N2Cc2ccc(F)cc2)cc1` (configuration not stated), 8.73% (inactive) and 13.8% (active); as for `O=c1c2ccccc2nnn1CSc1nc2sc3c(c2c(=O)n1CC1CCCO1)CCC3` (configuration not stated), -2.17% (inactive).
As for `COc1ccc(C(C(=O)NCC2CCCO2)N(C(=O)Cn2nnc3ccccc32)c2ccc(NC(C)=O)cc2)cc1OC` (configuration not stated), the figure is -1.07% (inactive); as for `CCOC(=O)C1(Cc2cccc(OC)c2)CCCN(S(=O)(=O)c2cccnc2)C1` (configuration not stated), -3.01% (inactive).
Consider `COC(=O)c1[nH]c2ccccc2c1NC(=O)CN1CCCc2ccccc21`, for which the max response was 13.2% (inactive).
For `Cc1ccc(C(=O)Nc2nnc(-c3ccncc3)s2)o1` the value was 0.697% (inactive); for `O=C(Oc1cccc(NC2=NS(=O)(=O)c3ccccc32)c1)c1ccncc1`, -1.79% (inactive).
As for `Cc1cc(NC(=O)CSc2nc3c(cc2C#N)CCCCC3)no1`, the figure is 14.6% (active); as for `CCCCc1cc(=O)oc2c(C)c(OCC(=O)N3CCC(C(N)=O)CC3)ccc12`, -2.86% (inactive).
As for `Cc1c(CC(=O)NCC(=O)NCC(=O)O)c(=O)oc2cc3oc4c(c3cc12)CCCC4`, the figure is -2.59% (inactive); as for `O=C(NCC(=O)N1CCN(c2ncc(C(F)(F)F)cc2Cl)CC1)c1ccc(Br)o1`, -1.14% (inactive).
For `CC(C)CC(CCc1ccccc1)OS(N)(=O)=O` (configuration not stated), the max response is 2.53% (inactive).
On to `CC(NC(=O)c1ccccc1C(=O)O)c1ccc(-n2ccnc2)cc1` (configuration not stated), for which the max response was -1.67% (inactive).
For `C=CCn1c(SCc2c(C(=O)OC)sc(N)c2C(=O)OC)nnc1-c1ccc(Cl)cc1` the value was -1.63% (inactive); for `O=C(CSc1nnc2n1CCCN2)c1ccccc1`, 38.3% (active); for `CN(CC(=O)NCCN1CCOCC1)S(=O)(=O)c1ccc(F)cc1`, -1.49% (inactive).
As to `CC(C)CC(NC(=O)C1CCCN1C(=O)[C@@H](C)NC(=O)OCc1ccccc1)C(=O)NCC(N)=O` (some centres not stated), the max response was 18.5% (inactive).
